Test results from PubChem BioAssay (NCI).
Compounds without any hit were thinned out: in the full panel of roughly 83,000, 20% have a hit.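 Each cell line was grown in a 96-well plate and treated with one concentration of compound for 48 hours. Values below 10 were considered active.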 Unmarked numbers belong to inactive results. Activity calls are given as the source filed them.

What follows are compounds tested on TK-10 renal (assay: NCI-60 one-dose screen, 48 h (100 = growth as untreated, 0 = no growth, -100 = all killed)). Conditions: 10 µM unless noted.

Row | Compound | growth
1 | CC(C)(CNC1CCCCC1)OC(=O)c1ccccc1 | 104%
2 | COC(=O)c1ccc2[nH]c(O)c(C(=Nc3ccc(N(C)C(=O)CN4CCN(C)CC4)cc3)c3ccc4c(c3)OCO4)c2c1 | -9.95% (active)
3 | O=C(/C=C\c1ccc(NCc2ccc(C(=O)O)cc2)cc1)CCl | 93.4%
4 | CCCCCCC(C)N(CC(C)(C)O)C(=O)c1ccc([N+](=O)[O-])cc1 (stereo not drawn) | 92.6%
5 | C=CN(C)S(C)(=O)=O | 53.2%
6 | CCCCCCC(C(=O)OCC)(C(=O)OCC)C1CCCCCC1 | 102%
7 | CCOC(=O)NC1=NCC(C)(C)S1 | 98.4%
8 | Cc1ccc2c(c1)C(=O)CCS2 | 90.8%
9 | S=C(N/N=C/c1cc(Cl)cc(Cl)c1)NC12CC3CC(CC(C3)C1)C2 | 11.1%
10 | COC(=O)C(N)CC(C)C (stereo not drawn) | 90.6%
11 | O=C(Nc1ccc(Cl)c(Cl)c1)O/N=C\c1c(Cl)ccc([N+](=O)[O-])c1Cl | -97.2% (active)
12 | O=C(/C=C/c1ccc(Cl)cc1)c1ccc(Cl)cc1 | 78%
13 | O=C(Nc1cccc(Cn2c(=O)[nH]c3ccc(Oc4ncccn4)cc3c2=O)c1)c1cccc(F)c1 | 81%
14 | CC(=O)c1ccc2c(c1)c1ccccc1n2C | 108%
15 | CCC(C)CC(N)O (stereo not drawn) | 99%
16 | COc1cc2ncnc(-n3ncc4cc(NC(=O)Nc5ccccc5)ccc43)c2cc1OC | -41.1% (active)
17 | O=C(O)CS(=O)c1ccc(Cl)cc1 (stereo not drawn) | 96.1%
18 | O=C1C(=O)c2ccccc2C(O)=C1CCCc1ccc(Oc2ccccc2)cc1 | 90.7%
